Results filed as inconclusive are left out. A call without a number means that no potency is given here. More than one record can exist for a structure, and the calls need not agree. Activity calls are given as the source filed them. Unless noted, calls follow the shape of the dose curve; as a rule, active = well fitted curve in the direction sought with a large enough effect in the repeat runs; inconclusive = weak or mixed curves; inactive = no such curve, though single readings can be large; an effect the other way counts as inactive or inconclusive.
Experiments:
[1] = qHTS assay for small molecules that induce genotoxicity in human embryonic kidney cells expressing luciferase-tagged ATAD5 (AID 651632); also: nearly all actives have a fitted effect of over 15% in size
Method in brief: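 Luminescent reporter readout, HEK293T ATAD5-luc line: 16 hr drug exposure (37C, 5% CO2) followed by Amplite, 30 min RT.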

[2] = qHTS assay for small molecules that induce genotoxicity in human embryonic kidney cells expressing luciferase-tagged ATAD5 - cell viability (AID 651634; calls by dose curve; also: nearly all actives have a fitted effect of over 25% in size; also: potency is read from the fitted curve at half-maximal effect)
Method in brief: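 Viability read: CellTiter-Fluor fluorescence, 30 min at 37C. Cells: HEK293T, luciferase-tagged ATAD5. Exposure: 15.5 hr, 37C, 5% CO2, compound or DMSO vehicle.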

[3] = qHTS assay for small molecule disruptors of the mitochondrial membrane potential - cell viability (AID 720634; calls by dose curve;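 also: human HepG2 liver cancer cells; series mostly up to about 83 µM; nearly all actives have a fitted effect of over 20% in size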)
Method in brief: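 HepG2, 1 hr compound, 37 C. ATP luminescence via CellTiter-Glo, 30 min RT, same well as m-MPI.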

[4] = qHTS assay to test for compound auto fluorescence at 590 nm (red) in HepG2 cells (AID 720674)
Method in brief: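 Rose Bengal sodium served as the red fluorophore standard. HepG2 monolayers (overnight attachment, MEM with 10% FBS) were exposed to test compounds for 1 hr at 37 C and read at Ex 540/Em 590 nm.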

[5] = qHTS assay to test for compound auto fluorescence at 535 nm (green) in HepG2 cells (AID 720675)
[6] = qHTS assay to test for compound auto fluorescence at 460 nm (blue) in HEK293 cells (AID 720678); also: potency is read from the fitted curve at half-maximal effect
Method in brief: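 Intrinsic compound fluorescence is recorded in live HEK293 cultures after overnight incubation at 37C, 5% CO2, using excitation 405 nm and emission 460 nm. Values are referenced to triamterene.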

[7] = qHTS assay to test for compound auto fluorescence at 590 nm (red) in HEK293 cells (AID 720679)
Method in brief: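 Red autofluorescence, HEK293 cells: 2,000 cells/well; attach 4-5 hr 37C; add 23 nL cpd or DMSO; incubate o/n 37C 5% CO2; read Ex540/Em590; Rose Bengal sodium reference.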

[8] = qHTS assay to test for compound auto fluorescence at 535 nm (green) in HEK293 cells (AID 720680)
[9] = qHTS assay to test for compound auto fluorescence at 460 nm (blue) in HEK293 cell free culture (AID 720681); also: potency is read from the fitted curve at half-maximal effect
Method in brief: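 Test compounds were pinned into cell-free culture medium (DMEM with 10% FBS) and fluorescence was read directly at Ex/Em 405/460 nm. Signals were expressed as fluorescence equivalents of triamterene, with DMSO vehicle as control.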

[10] = qHTS assay to test for compound auto fluorescence at 535 nm (green) in HEK293 cell free culture (AID 720682)
Method in brief: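 Green-label autofluorescence (485 nm excitation, 535 nm emission) measured on compound added to cell-free culture medium (DMEM, 10% FBS). Output is expressed relative to fluorescein.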

[11] = qHTS assay to test for compound auto fluorescence at 590 nm (red) in HEK293 cell free culture (AID 720683)
Method in brief: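 Tox21 10K library compounds were pinned into cell-free DMEM with 10% FBS and fluorescence was read at excitation 540 nm. Activity is expressed as Rose Bengal sodium equivalency.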

[12] = qHTS assay to test for compound auto fluorescence at 590 nm (red) in HepG2 cell free culture (AID 720684)
Method in brief: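 Measured in medium alone (MEM containing 10% FBS) following pintool addition of compound; emission at 590 nm with 540 nm excitation, referenced to Rose Bengal sodium.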

[13] = qHTS assay to test for compound auto fluorescence at 460 nm (blue) in HepG2 cell free culture (AID 720685)
Method in brief: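 Compound (23 nL) or DMSO pinned into cell-free MEM with 10% FBS; blue fluorescence read at 405/460 nm excitation/emission, expressed as auto-fluorescence equivalency to triamterene.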

[14] = qHTS assay to test for compound auto fluorescence at 535 nm (green) in HepG2 cell free culture (AID 720686)
[15] = qHTS assay to test for compound auto fluorescence at 460 nm (blue) in HepG2 cells (AID 720687)
Method in brief: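 Cells (2,000/well in MEM with 10% FBS) attached overnight at 37 C, then were exposed to compound or DMSO for 1 hr at 37 C, 5% CO2. Fluorescence read at Ex/Em 405/460 nm, expressed as triamterene-equivalent signal.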

[16] = qHTS assay for small molecule agonists of the p53 signaling pathway - cell viability (AID 651633; calls by dose curve; also: nearly all actives have a fitted effect of over 30% in size; also: potency is read from the fitted curve at half-maximal effect)
Method in brief: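 p53RE-bla cells, seeded at 4,000 per well and rested 5 h at 37 C/5% CO2, received compounds in DMSO for 16 h at 37 C. CellTiter-Glo was then added, and luminescence was read after 30 min at room temperature to gauge cytotoxicity.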

[17] = qHTS assay for small molecule disruptors of the mitochondrial membrane potential (AID 720635); also: potency is read from the fitted curve at half-maximal effect
Method in brief: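 HepG2 cells (2,000/well) attached overnight at 37C, then took compound for 1 hr at 37C, 5% CO2. Mito-MPS dye was added for 30 min; fluorescence was read at 490/535 nm (monomers) and 540/590 nm (aggregates).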

[18] = molecular target: Glucocorticoid receptor (Homo sapiens) (UniProt P04150); experiment: qHTS assay to identify small molecule agonists of the glucocorticoid receptor (GR) signaling pathway (AID 720691; active = well fitted activation curve with a large enough effect in the signal ratio in the repeat runs, not every such curve was filed as active; the % refers to the signal ratio)
Glucocorticoid receptor (Homo sapiens), sequence (P04150 whole entry, looked up): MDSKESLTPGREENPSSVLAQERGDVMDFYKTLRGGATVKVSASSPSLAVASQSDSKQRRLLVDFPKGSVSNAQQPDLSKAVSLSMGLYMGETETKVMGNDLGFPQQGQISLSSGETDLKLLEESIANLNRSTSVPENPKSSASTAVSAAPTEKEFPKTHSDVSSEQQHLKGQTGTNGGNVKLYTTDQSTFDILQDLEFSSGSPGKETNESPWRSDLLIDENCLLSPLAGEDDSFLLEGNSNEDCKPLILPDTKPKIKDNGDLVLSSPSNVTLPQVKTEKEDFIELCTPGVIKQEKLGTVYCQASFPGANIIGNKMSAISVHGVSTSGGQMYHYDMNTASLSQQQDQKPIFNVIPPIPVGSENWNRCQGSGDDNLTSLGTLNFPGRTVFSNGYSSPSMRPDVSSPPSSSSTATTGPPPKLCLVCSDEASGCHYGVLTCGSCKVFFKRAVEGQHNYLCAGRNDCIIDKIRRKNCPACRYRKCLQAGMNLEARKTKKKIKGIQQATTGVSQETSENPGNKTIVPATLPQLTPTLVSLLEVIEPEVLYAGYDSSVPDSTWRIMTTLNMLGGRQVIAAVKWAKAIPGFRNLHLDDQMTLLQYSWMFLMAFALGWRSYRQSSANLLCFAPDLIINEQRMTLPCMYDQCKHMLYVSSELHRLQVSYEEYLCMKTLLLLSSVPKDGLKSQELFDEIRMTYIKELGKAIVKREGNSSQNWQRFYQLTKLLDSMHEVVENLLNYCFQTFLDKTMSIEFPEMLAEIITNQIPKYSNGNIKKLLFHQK
Method in brief: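 qHTS in GR-bla HeLa cells: 4 h settling at 37 C/5% CO2, 18 h compound incubation at 37 C, 2 h LiveBLAzer B/G FRET substrate at room temperature, fluorescence intensity measured.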

[19] = molecular target: Glucocorticoid receptor (Homo sapiens) (UniProt P04150); experiment: qHTS assay to identify small molecule antagonists of the glucocorticoid receptor (GR) signaling pathway (AID 720692; active = well fitted inhibition curve with a large enough effect in the signal ratio in the repeat runs, not every such curve was filed as active; the % refers to the signal ratio; also: potency is read from the fitted curve at half-maximal effect)
Method in brief: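 Inhibition of glucocorticoid signalling is measured in HeLa cells with a GRE-controlled beta-lactamase reporter; cells are co-treated with compound and 5 nM dexamethasone (final) for 18 h before FRET substrate readout.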
Tags tell the direction and shape of the fitted curve or compound fluorescence and quenching.

| SMILES | Potency [1] | Potency [2] | Potency [3] | Potency [4] | Potency [5] | Potency [6] | Potency [7] | Potency [8] | Potency [9] | Potency [10] | Potency [11] | Potency [12] | Potency [13] | Potency [14] | Potency [15] | Potency [16] | Potency [17] | Potency [18] | Potency [19] |
| --- | --- | --- | --- | --- | --- | --- | --- | --- | --- | --- | --- | --- | --- | --- | --- | --- | --- | --- | --- |
| Cc1ccc(O)c(O)c1 | inactive | inactive | inactive | inactive | inactive | inactive | inactive | inactive | inactive | inactive | inactive | inactive | inactive | inactive | inactive |  |  |  |  |
| Oc1cc(Cl)cc(Cl)c1Cl |  |  |  | inactive | inactive | inactive |  | inactive | inactive | inactive | inactive | inactive | inactive | inactive | inactive | inactive | 4.97 µM (active) | inactive |  |
| Cc1c(C)c([N+](=O)[O-])c(C(C)(C)C)c([N+](=O)[O-])c1C | inactive | inactive |  | inactive | inactive | inactive |  | inactive | inactive | inactive | inactive | inactive | inactive | inactive | inactive | inactive |  |  |  |
| CCCCCCCCCCCCOC(=O)c1ccc(O)cc1 | inactive | inactive |  | inactive | inactive | inactive | inactive | inactive | inactive | inactive | inactive | inactive |  | inactive |  | inactive | 3.46 µM (active) |  |  |
| C#C[C@]1(O)CC[C@H]2[C@@H]3[C@H](C)CC4=C(CCC(=O)C4)[C@H]3CC[C@@]21C | inactive | inactive | inactive | inactive | inactive | inactive | inactive | inactive | inactive | inactive | inactive | inactive | inactive | inactive |  |  |  |  |  |
| O=C1CCc2ccc(OCCCCN3CCN(c4cccc(Cl)c4Cl)CC3)cc2N1 |  | inactive |  | inactive | inactive | inactive | inactive | inactive | inactive | inactive | inactive | inactive | inactive | inactive | inactive | 23.7 µM (active) |  | inactive |  |
| CCN(CC)C(=O)c1cc(S(=O)(=O)Cc2ccccc2)c(N2CCC(c3ccccc3)CC2)cc1N(CC)CCN(C)C | inactive | 29.8 µM (active) |  | inactive | inactive | inactive | inactive | inactive | inactive | inactive | inactive | inactive | inactive | inactive | inactive | 29.8 µM (active) |  | inactive | 21.3 µM (active) and inactive |
| CCC(C)[O-].CCC(C)[O-].CCOC(=O)/C=C(/C)[O-].[Al+3] |  | inactive | inactive | inactive | inactive | inactive | inactive | inactive | inactive | inactive | inactive | inactive |  | inactive | inactive |  | inactive |  |  |
| O=c1oc2cc(O)ccc2c2oc3cc(O)ccc3c12 |  | inactive | inactive | inactive | inactive |  |  | inactive | 5.01 µM (active) | inactive | inactive | inactive |  | inactive |  | inactive | 58.6 µM (active) | inactive |  |
| CCC(C)n1ncn(-c2ccc(N3CCN(c4ccc(OC[C@H]5CO[C@](Cn6cncn6)(c6ccc(Cl)cc6Cl)O5)cc4)CC3)cc2)c1=O (stereo partly drawn) | inactive |  | inactive | inactive | inactive | inactive | inactive | inactive | inactive | inactive | inactive | inactive | inactive | inactive | inactive | inactive |  |  |  |
| Cc1ccc(O)c(N)c1 |  |  | inactive | inactive | inactive | inactive |  | inactive | inactive | inactive | inactive | inactive |  | inactive | inactive |  |  | inactive | inactive |
| O=C(c1ccc(O)c(O)c1)c1ccc(O)cc1O | inactive |  | inactive | inactive | inactive | 31.6 µM [fluorescent] (active) | inactive | inactive | 35.5 µM (active) | inactive | inactive | inactive |  | inactive | inactive |  | 3.85 µM (active) | inactive |  |
| O=C1NC(=O)[C@@H]2CC=CC[C@H]12 |  | inactive | inactive | inactive | inactive | inactive | inactive | inactive | inactive | inactive | inactive | inactive |  | inactive | inactive | inactive |  | inactive | inactive |
| Cc1cc(C(C#N)c2ccc(Cl)cc2)c(Cl)cc1NC(=O)c1cc(I)cc(I)c1O (stereo not drawn) | inactive |  |  | inactive | inactive | inactive | inactive | inactive | inactive | inactive | inactive | inactive | inactive | inactive |  | 3.35 µM (active) | 2.37 µM (active) | inactive |  |
| O=C1c2ccccc2C(=O)N1SC1CCCCC1 | inactive | inactive |  | inactive | inactive | inactive | inactive | inactive | inactive | inactive | inactive | inactive | inactive |  | inactive | 68.5 µM (active) and inactive |  |  |  |
| CC(=O)[C@H]1CC[C@H]2[C@@H]3CCC4=CC(=O)CC[C@]4(C)[C@H]3CC[C@]12C | inactive | inactive | inactive | inactive | inactive | inactive |  | inactive | inactive | inactive | inactive | inactive | inactive | inactive | inactive |  | 19.3 µM (active) |  |  |

— PubChem BioAssay (Tox21)
